Test systems include DU-145 prostate; K-562 leukemia; MALME-3M melanoma; MDA-MB-231 breast; RXF 393 renal; SF-268 CNS; SF-539 CNS; M14 melanoma; HCT-15 colon; HT29 colon; SNB-75 CNS; SNB-19 CNS; PC-3 prostate; SK-MEL-5 melanoma; UACC-62 melanoma; LOX IMVI melanoma; SK-MEL-28 melanoma; SF-295 CNS; UACC-257 melanoma; U251 CNS.
Holding throughout (experiment): NCI-60 one-dose screen, 48 h (100 = growth as untreated, 0 = no growth, -100 = all killed)
Common to all, as to conditions: 10 µM unless noted

The panel holds about 83,000 compounds, 20% with a hit somewhere; the sample as a whole holds those more often.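 Cell lines were cultured in 96-well plates, exposed to a single compound concentration, and assessed for percent growth 48 hours later.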 Values without a mark were called inactive. Activity calls are given as the source filed them. Rule for the calls: active = growth percent below 10; inactive = the rest.

Growth data for nine compounds are collected here from PubChem BioAssay (NCI).

As for `NC1=CSC2=N/C(=C\c3ccc(Cl)cc3)C(=O)N12`, the growth is 77.9% with DU-145 prostate; 40.1% in the test on K-562 leukemia; 64.9% in the test with MALME-3M melanoma; 83.2% with MDA-MB-231 breast; 65.7% in the test with RXF 393 renal; 90.4% in the test on SF-268 CNS. In addition, the growth in the test with SF-539 CNS was 90.4%; in the test with M14 melanoma, 76.8%; with HCT-15 colon it was 66.7%; in the test with HT29 colon it was 62.6%; in the test on SNB-75 CNS it was 87.4%; in the test on SNB-19 CNS, 87%. Besides, the growth in the test with PC-3 prostate was 80.6%; with SK-MEL-5 melanoma it was 72.6%; in the test on UACC-62 melanoma, 90.3%; with LOX IMVI melanoma, 50.6%; with SK-MEL-28 melanoma, 96.3%.

Regarding `CCCCNc1ccc2c3c1cccc3c(=O)n1c3ccccc3nc21`, the growth in the test on DU-145 prostate was 99.4%; with K-562 leukemia, 78.8%; with MALME-3M melanoma, 89.3%; with MDA-MB-231 breast it was 79.8%; in the test with RXF 393 renal it was 104%; in the test on SF-268 CNS, 101%. Moreover, the growth with SF-539 CNS is 103%; in the test on M14 melanoma it was 93.1%; in the test with HCT-15 colon, 76.2%; in the test on HT29 colon, 80.4%; in the test on SNB-75 CNS, 73.4%; in the test with SNB-19 CNS, 101%. The growth is 85.5% with PC-3 prostate; 75.5% with SK-MEL-5 melanoma; 85.9% in the test with UACC-62 melanoma; 75.9% with LOX IMVI melanoma; 103% with SK-MEL-28 melanoma.

For `COc1cc2c(cc1O)CCc1cc(O)cc(OC)c1-2`, the growth in the test on DU-145 prostate was 109%; in the test on K-562 leukemia, 99.2%; with MALME-3M melanoma, 96.5%; in the test on MDA-MB-231 breast it was 83.1%; with RXF 393 renal it was 103%; with SF-268 CNS, 93.8%. Further, the growth was 103% in the test with SF-295 CNS; 95.3% with UACC-257 melanoma; 90.7% with HCT-15 colon; 95.6% with HT29 colon; 91.9% in the test with SNB-75 CNS; 98% in the test with SNB-19 CNS. Also, the growth was 91.3% in the test on U251 CNS; 93.6% in the test on PC-3 prostate; 98.5% in the test on SK-MEL-5 melanoma; 87.2% in the test on UACC-62 melanoma; 93.5% in the test on LOX IMVI melanoma; 100% with SK-MEL-28 melanoma.

In the case of `CNc1nc(C)c(-c2nc(Nc3cccc(S(N)(=O)=O)c3)ncc2F)s1`, the growth is 10.9% in the test on DU-145 prostate; 4.89% (active) with K-562 leukemia; -31.4% (active) with MALME-3M melanoma; 3.09% (active) in the test on MDA-MB-231 breast; -50% (active) in the test with RXF 393 renal; -12.7% (active) in the test with SF-268 CNS. Further, the growth with SF-295 CNS is 6.78% (active); in the test with UACC-257 melanoma, -16.4% (active); in the test with HCT-15 colon it was 1.76% (active); in the test with HT29 colon, 0.997% (active); with SNB-75 CNS, -19.2% (active); in the test on SNB-19 CNS, 7.87% (active). The growth was 4.31% (active) in the test with U251 CNS; 11.7% in the test with PC-3 prostate; -23.3% (active) in the test with SK-MEL-5 melanoma; -48.6% (active) in the test with UACC-62 melanoma; 0.394% (active) with LOX IMVI melanoma; -38% (active) in the test with SK-MEL-28 melanoma.

On to `COc1c(C2CC(=O)Nc3c2cnn3Cc2ccco2)cc2c(c1OC)OCO2` (stereo not given), for which the growth in the test with DU-145 prostate was 5.85% (active); in the test with K-562 leukemia, 5.69% (active); with MALME-3M melanoma it was 55.7%; in the test with MDA-MB-231 breast, 16%; with RXF 393 renal it was -30% (active); with SF-268 CNS, 34.1%. Also, the growth in the test with SF-295 CNS was -20.6% (active); with UACC-257 melanoma, 68.4%; with M14 melanoma, 9.85% (active); with HCT-15 colon, 18.5%; in the test with HT29 colon, 11.2%; with SNB-75 CNS, 8.9% (active). The growth in the test with SNB-19 CNS is 50.6%; in the test on PC-3 prostate it was 24.6%; in the test with SK-MEL-5 melanoma it was 3.98% (active); with UACC-62 melanoma, 35.4%; in the test with SK-MEL-28 melanoma it was 40.7%.

As to `COc1cc(-c2cnc3nonc3n2)c(OC)c2c1OCO2`, the growth is 113% with DU-145 prostate; 49.2% in the test on K-562 leukemia; 91.5% in the test with MALME-3M melanoma; 89.4% in the test on MDA-MB-231 breast; 90.9% in the test with RXF 393 renal; 99% with SF-268 CNS. Besides, the growth is 104% in the test on SF-295 CNS; 93.6% with UACC-257 melanoma; 107% with M14 melanoma; 87.5% with HCT-15 colon; 104% in the test with HT29 colon; 95.7% in the test with SNB-75 CNS. Moreover, the growth is 108% in the test on SNB-19 CNS; 76.2% in the test on PC-3 prostate; 96.2% in the test on SK-MEL-5 melanoma; 106% in the test with UACC-62 melanoma; 111% in the test on SK-MEL-28 melanoma.

Take `COc1ncc(-c2ccc3ncnc(Nc4cccc(Cl)c4)c3c2)cc1NS(C)(=O)=O`: the growth in the test with DU-145 prostate was 27.4%; with K-562 leukemia it was 56.3%; with MALME-3M melanoma it was -2.69% (active); in the test with MDA-MB-231 breast it was 43.8%; in the test on RXF 393 renal, 7.92% (active); with SF-268 CNS it was 44.8%. Moreover, the growth in the test with SF-295 CNS is 32.1%; in the test on M14 melanoma, 46.9%; in the test on HCT-15 colon, 30.8%; with HT29 colon it was 22.3%; with SNB-75 CNS, 9.09% (active); in the test with SNB-19 CNS it was 37.6%. Moreover, the growth was 46.8% in the test with U251 CNS; 25.9% in the test on PC-3 prostate; 23.3% with SK-MEL-5 melanoma; 19.1% in the test with UACC-62 melanoma; 35.3% with LOX IMVI melanoma.

Take `O=c1c2cccc3c(Nc4c(F)cccc4F)ccc(c32)c2nc3ccccc3n12`: the growth was 104% in the test on DU-145 prostate; 84.9% with K-562 leukemia; 93.8% in the test on MALME-3M melanoma; 82.1% in the test with MDA-MB-231 breast; 116% with RXF 393 renal; 97.8% in the test on SF-268 CNS. Further, the growth is 100% in the test with SF-539 CNS; 100% with M14 melanoma; 75.5% in the test on HCT-15 colon; 93.4% with HT29 colon; 80% with SNB-75 CNS; 103% with SNB-19 CNS. The growth with PC-3 prostate is 84.5%; in the test on SK-MEL-5 melanoma, 81.8%; with UACC-62 melanoma, 86.9%; in the test with LOX IMVI melanoma, 86.9%; in the test on SK-MEL-28 melanoma, 109%.

Take `O=C1/C(=C/c2ccc(Cl)cc2Cl)CN(S(=O)(=O)c2ccccc2)C/C1=C\c1ccc(Cl)cc1Cl`: the growth in the test with DU-145 prostate is 9.52% (active); in the test on K-562 leukemia, 0.787% (active); in the test with MALME-3M melanoma, 36.8%; in the test with MDA-MB-231 breast it was -23.2% (active); in the test on RXF 393 renal it was -87% (active); with SF-268 CNS it was 4.96% (active). The growth is -54.1% (active) in the test on SF-539 CNS; 20.5% in the test with M14 melanoma; -14.7% (active) in the test with HCT-15 colon; -27.5% (active) with HT29 colon; 27.8% in the test with SNB-75 CNS; 39.1% with SNB-19 CNS. Also, the growth in the test with PC-3 prostate was 6.14% (active); in the test on SK-MEL-5 melanoma, 47.5%; in the test on UACC-62 melanoma it was 2.57% (active); in the test on LOX IMVI melanoma, -58.7% (active); in the test on SK-MEL-28 melanoma, 34.4%.
